# Assay results from PubChem BioAssay (NCI).
# Compounds without any hit were thinned out: in the full panel of roughly 83,000, 20% have a hit.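 The endpoint reported here, percent growth, reads 100 for growth as untreated, 0 for no net growth and -100 for all cells dead.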 Calls of active or inactive are those of the source. The calls were made as follows: active = growth percent below 10; inactive = the rest.
# Test system: HS 578T breast
# Assay: NCI-60 one-dose screen, 48 h (100 = growth as untreated, 0 = no growth, -100 = all killed)
# Conditions: 10 µM unless noted
row,Compound,growth
1,Cn1cnc([N+](=O)[O-])c1N1c2ccncc2Sc2ccncc21,98.2% (inactive)
2,O=C(Nc1ccccc1F)Nc1ccccc1Cl,103% (inactive)
3,COc1cc(/C=C/C(=O)c2ccc(Oc3ncnc4ccccc34)cc2)cc(OC)c1OC,97.1% (inactive)
4,COc1ccc(/C=C2\CS(=O)(=O)C/C(=C\c3ccc(OC)cc3)C2=O)cc1,48% (inactive)
5,CC(NCCC(c1ccccc1)c1ccccc1)c1ccccc1 (configuration not stated),82.8% (inactive)
6,O=C(/C=C/c1ccco1)c1cccc(Nc2nc(Nc3ccccc3)nc(Nc3ccccc3)n2)c1,92% (inactive)
7,Cc1cc(NCCN(C(C)C)C(C)C)nc(/N=C(\N)Nc2ccc(Cl)c(C(F)(F)F)c2)n1,-48.5% (active)
8,Clc1ccc(CN2COc3c(ccc4cccnc34)C2)cc1Cl,55.4% (inactive)
9,CCC(C)Nc1ccc(N)cc1 (configuration not stated),78.9% (inactive)
10,CC1(C)N=C(N)N=C(N)N1c1ccc(OCC(=O)Nc2ccccc2)c(Cl)c1,97.7% (inactive)
11,COc1ccc2c(c1)C(=O)/C(=C/c1ccc(OCC(=O)c3ccc(Cl)cc3)cc1)O2,115% (inactive)
12,Cc1cccc(NC(=O)CCc2ccc(N3C(N)=NC(N)=NC3(C)C)cc2)c1,91.4% (inactive)
13,CCn1c(SC)nnc1-c1cc2c([nH]c3ccccc32)c(-c2cccc(O)c2)n1,12.3% (inactive)
14,CC(=O)N1N=C2N(Cc3ccccc3)C(=O)c3c(sc4c3CCCC4)N2C1c1cn(-c2ccccc2)nc1-c1ccc(Cl)cc1 (configuration not stated),93% (inactive)
15,COc1ccc2c(c1)C(=O)/C(=C/c1cccc(OCC(=O)c3ccccc3)c1)O2,52% (inactive)
16,NC(=S)NNC1CCCCC1,101% (inactive)
17,NC(CSC(c1ccccc1)(c1ccccc1)c1ccc(F)cc1)C(=O)O (configuration not stated),16.9% (inactive)
18,CC1=C[S+](c2ccccc2)c2cccc3cc4ccccc4c1c23 (configuration not stated),69.5% (inactive)
19,Cn1c(I)c(C#C[Si](C)(C)C)c(=O)[nH]c1=O,10.6% (inactive)

row,Compound,growth
1,COc1ccc2c(-c3ccc(F)cc3)c(C#N)c(=NC(C)=O)oc2c1,42.9% (inactive)
2,Nc1ccc(S(=O)(=O)Nc2ccnn2-c2ccccc2)cc1,103% (inactive)
3,Cc1cn(C2CC(F)C(CO)O2)c(=O)[nH]c1=O (configuration not stated),133% (inactive)
4,CCCN1C(=O)CSC1=Nc1ccc2cc3ccc(N=C4SCC(=O)N4CCC)cc3nc2c1,31.6% (inactive)
5,CC(=O)c1cc2c(c(O)c1C)C(=O)C(=O)c1c(O)cccc1-2,-12.3% (active)
6,CC(C)(C)NC(C1=CC(C)(C)c2ccccc2C1=O)c1ccccc1 (configuration not stated),46.4% (inactive)
7,CC(=O)N1N=C(CCC(=O)c2nc3ccc([N+](=O)[O-])cc3[nH]2)OC1c1ccc(O)cc1 (configuration not stated),104% (inactive)
8,CCC1(C(N)=O)CC2C=CC1CC2 (configuration not stated),149% (inactive)
9,C=C1C(=O)O[C@H]2[C@H]1CC/C(C(=O)Nc1ccc(OC)c(C(N)=O)c1O)=C\CC[C@@]1(C)O[C@@H]21,77.4% (inactive)
10,Nc1nc2ccc(CNc3ccc(C(=O)NC(CC(=O)O)C(=O)O)cc3)cc2c(=O)[nH]1 (configuration not stated),97.5% (inactive)
11,CCOC(=O)NNc1nncc2ccccc12,98.9% (inactive)
12,COc1ccc2c(c1)nnc1c3cccnc3[nH]c21,-24.5% (active)
13,CC1(C)N=C(N)N=C(N)N1c1ccc(F)c(C(F)(F)F)c1,99.3% (inactive)
14,O=C1CN(CCN2CC(=O)NC(=O)C2)CC(=O)N1,102% (inactive)
15,COc1ccc(/C(Cl)=N/N=C(\Cl)c2cc(OC)c(OC)c(OC)c2)cc1OC(C)=O,90.4% (inactive)
16,CC1(C)N=C(N)N=C(N)N1c1cccc(CCCCc2ccccc2)c1,66.5% (inactive)
17,CC(=O)c1ccc2c(c1)C1C=CCC1[C@H](c1cc3c(cc1Br)OCO3)N2 (some centres not stated),7.06% (active)
18,Clc1ccc2c(c1)nnn1c3ncccc3c(Br)c21,16.7% (inactive)
